In the library only some 18% were active in any assay of this set; here they are far more common.
TDP1 cell noCPT: qHTS for Inhibitors of human tyrosyl-DNA phosphodiesterase 1 (TDP1): qHTS in cells in absence of CPT | AID 686978, 2013 | DT40 Tdp1-/- hTDP1 cells, no CPT, ATP luminescence, 48 h | Potency, µM (doses to about 46.2 µM), for inactives: top-dose activity change, negative = growth inhibition, usual class: inhibitors | actives 15% (n = 420,000); also: nearly all actives have a fitted effect of over 55% in size
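A cellular qHTS used chicken DT40 cells lacking endogenous Tdp1 but carrying stably transfected human TDP1. Compounds were applied without camptothecin, and cell growth kinetics were judged by ATP-dependent luminescence after ≥48 hr.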
TDP1 block: TDP1 (human) enzyme inhibition; Q9NUW8; recombinant TDP1, AlphaScreen DNA substrate cleavage; Potency, µM (top dose mostly 130 µM), for inactives: top-dose activity change, negative = inhibition, actives largely listed as inhibitors; actives 0.28% (n = 350,000); also: nearly all actives have a fitted effect of over 40% in size
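E. coli-derived human Tdp1, 1 nM final. Cpd preinc 15 min RT; substrate 15 nM final, 5 min RT; AS bead mix 10 ug/ml final, 10 min RT. Signal loss = tyrosine-FITC cleavage. No-enzyme wells = max signal.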
PLK1 PBD block: PLK1 (human) polo-box domain binding inhibition. Potency, µM, inactives show max response, negative = inhibition, usual class: inhibitors. Plk1 PBD binding of FITC phosphopeptide, fluorescence polarization. P53350. actives 2.8% (n = 360,000); also: series mostly up to about 57 µM; nearly all actives have a fitted effect of over 65% in size
VDR inh: vitamin D3 receptor (human) inhibition; P11473; VDR-SRC2-3 peptide fluorescence polarization, 2 h; Potency, µM, for inactives: max response, negative = inhibition, hits mostly inhibitors; actives 0.93% (n = 400,000); AID 504847
Target sequence (P11473 whole entry, looked up): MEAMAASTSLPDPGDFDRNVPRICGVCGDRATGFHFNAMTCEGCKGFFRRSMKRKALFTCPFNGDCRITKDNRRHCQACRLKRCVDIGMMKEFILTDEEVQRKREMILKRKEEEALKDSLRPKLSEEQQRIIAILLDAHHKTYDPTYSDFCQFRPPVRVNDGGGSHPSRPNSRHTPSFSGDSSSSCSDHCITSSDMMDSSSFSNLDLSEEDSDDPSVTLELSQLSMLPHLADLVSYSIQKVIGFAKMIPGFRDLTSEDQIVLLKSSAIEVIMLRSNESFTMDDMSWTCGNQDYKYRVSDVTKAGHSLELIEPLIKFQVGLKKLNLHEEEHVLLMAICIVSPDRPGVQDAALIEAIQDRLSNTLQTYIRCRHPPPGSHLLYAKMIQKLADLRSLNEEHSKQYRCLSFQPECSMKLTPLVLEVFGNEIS
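VDR–SRC2-3 interaction, FP format. Cmpds 23 nl via pintool, brief spin, 2 h ambient incubation.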
GCN5L2 inh: blocks human GCN5L2 histone acetyltransferase; Q92830; actives 0.21% (n = 390,000); Potency, µM (top dose mostly 58.9 µM), for the others: top-dose activity change, negative = inhibition, hits mostly inhibitors; GCN5L2 HAT assay, ThioGlo1 CoA-SH fluorescence
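Titration-based screen in which CoA formation is detected via maleimide probe ThioGlo1 (50uM) turning fluorescent on thiol reaction; substrates H3(1-25) 75uM and acetyl-CoA 70uM, GCN5L2 20nM, 20 min incubation at room temperature.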
DT40 TDP1 CPT: DT40-hTDP1 cell growth loss with CPT. chicken DT40 Tdp1-/-;hTDP1 cells + 20 nM CPT, ATP luminescence, 48 h. Potency, µM (doses to about 46.2 µM), for inactives: top-dose activity change, negative = growth inhibition, hits mostly inhibitors. actives 12% (n = 420,000); also: nearly all actives have a fitted effect of over 55% in size
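Chicken DT40 Tdp1-/- cells stably complemented with human TDP1 were seeded at 400 cells/well in medium containing 20 nM camptothecin, exposed to pin-transferred compounds, and grown at 37 °C for at least 48 hr. Viability was read as ATP luminescence.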
* hit, by the source's call; ? = inconclusive; . = no result given; [ ] = remark or other dose. Calls follow the shape of the dose curve; as a rule, active = well fitted curve in the direction sought with a large enough effect; inconclusive = small, poorly fitted or top-dose-only effect, or another doubt; inactive = no such curve, though single readings can be large; an effect the other way counts as inactive or inconclusive. % is scaled to controls: 0 for no effect and ±100 for the full control effect; potency is read from the fitted curve at half-maximal effect.

SMILES	TDP1 cell noCPT	TDP1 block	PLK1 PBD block	VDR inh	GCN5L2 inh	DT40 TDP1 CPT
CCOc1cc(Br)c(CC(=O)NC2CCCCCC2)cc1OCC	21µM*	.	-6%	-14%	-4%	?
CC(=O)Nc1cccc(C(=O)N2CCN(S(=O)(=O)c3ccc(C4CCCCC4)cc3)CC2)c1	23µM*	.	-3%	-13%	.	?
CC(NC(=O)c1ccc(F)cc1Cl)C1CC2CCC1C2 (stereo unspecified)	-20%	7%	-4%	0%	4%	0%
CC(=O)c1cccc(NC(=S)NC(=O)c2cncc(Br)c2)c1	?	.	-18%	-14%	0%	13µM*
O=C(NCc1ccc(F)c(F)c1)c1ccc(-c2ccc(F)c(F)c2)c2ccoc12	21µM*	.	-9%	.	.	18µM*
COc1ccccc1CNC(=O)CCNS(=O)(=O)/C=C/c1ccc(C)cc1	-15%	1%	4%	-5%	-2%	-8%
CCCCCC(O)(CCN1CCCCC1)c1ccc(OCC)cc1 (stereo unspecified)	?	5%	17µM*	?	-1%	?
COc1ccc(N(CC(=O)N2CCN(C)CC2)S(=O)(=O)c2ccccc2)cc1	9%	.	2%	-1%	-3%	3%
Cn1c(SCC(=O)Nc2sccc2C#N)nnc1C1CC1	0%	-14%	-20%	-29%	-4%	1%
CN1CCN(c2ccccc2NC(=O)c2cc3ccccc3o2)CC1	?	-3%	-23%	-5%	-2%	?
Cc1cn(CC2COC(C)(C)O2)c(=O)[nH]c1=O (stereo unspecified)	?	-4%	6µM*	-24%	-3%	?
O=C(c1ccco1)N1CCN(CCCCOc2cccc3ccccc23)CC1	?	8%	4%	-10%	-2%	18µM*
COc1ccccc1CCn1cnc2c3cc(C)ccc3n(C)c2c1=O	12µM*	-3%	-5%	5%	0%	18µM*
Cc1cc(=O)c(C(=O)NCCc2ccccn2)c2n1-c1ccccc1SC(c1cccs1)C2 (stereo unspecified)	-8%	.	.	.	.	-9%[9.04 µM]
Oc1cc(O)cc(O)c1	8%	9%	.	-6%	-21%	3%
CC(Nc1ccccc1N1CCCCC1)C(=O)N1CCc2ccccc21 (stereo unspecified)	16µM*	7%	-7%	4%	-6%	?
O=C(O)c1cccc(NC(=S)N/N=C/c2ccccc2OCc2ccc(Br)cc2)c1	?	3%	24µM*	?	?	?
Cc1cccc(S(=O)(=O)NCCC(=O)OCC(=O)Nc2ccc(C#N)cc2)c1	-22%	4%	-15%	-4%	-6%	-7%
O=C(c1ccc(OC2CCN(C/C=C/c3ccc(F)cc3)CC2)cc1)N1CCCC1	?	2%	-4%	-21%	-11%	26µM*
CN(C(=O)c1cccc(NC(=O)Cc2ccc([N+](=O)[O-])cc2)c1)C1CCCCC1	15µM*	5%	-5%	-6%	-6%	21µM*
COCCn1c(SCC(=O)Nc2cc(C)on2)nnc1C(C)C	-1%	2%	-1%	-20%	-1%	9%
Cc1ccc(OCCN2CCN(c3nc(NCc4ccco4)c4ccccc4n3)CC2)cc1	15µM*	6%	-7%	8%	-6%	?
NC(=O)[C@@H]1CC2(CC(c3cccc(NC(=O)CC(c4ccccc4)c4ccccc4)c3)=NO2)CN1C(=O)COc1ccc(Cl)cc1 (stereo partly specified)	?	-2%	-13%	-6%	-11%	18µM*
CC(=O)c1cccc(NC(=O)/C=C/c2ccc(S(=O)(=O)N3CCOCC3)cc2)c1	18µM*	1%	3%	12%	-2%	?
O=C(c1ccco1)c1cn(CC(=O)N2CCCC2)c2ccccc12	10%	3%	3%	-13%	-11%	9%
SMILES	TDP1 cell noCPT	TDP1 block	PLK1 PBD block	VDR inh	GCN5L2 inh	DT40 TDP1 CPT
O=C(CCN1C(=O)/C(=C/c2ccccc2Cl)SC1=S)NCCc1ccc(O)cc1	9.2µM*	5%	-3%	-7%	0%	?
O=C(Nc1ccccc1N1CCOCC1)c1ccc(Br)o1	23µM*	2%	-4%	5%	-9%	21µM*
CCOc1cc(CNCc2cccs2)cc(Br)c1OC	?	4%	-2%	-2%	3%	?
CCOC(=O)c1c(S(=O)(=O)NCC(=O)N(C)Cc2ccccc2)c(C)n(C)c1C	-13%	4%	.	6%	0%	-19%
Cc1ccc(O)c(C(=O)CC(=O)c2ccc(Cl)cc2)c1	5.8µM*	.	1%	12%	0%	7.3µM*
Cc1cccc2sc(N3CCN(C(=O)c4ccco4)CC3)nc12	?	-5%	.	6%	-8%	?
O=C(NCC12CC3CC(CC(C3)C1)C2)c1cc2n(n1)C(C(F)(F)F)CC(c1ccco1)N2 (stereo unspecified)	15µM*	0%	1%	12%	?	10µM*
COc1ccc2[nH]c3c(c2c1)CCN1C(=O)C(CC(=O)NCCN2CCOCC2)C[C@H](C(=O)N(C(C)C)C(C)C)[C@@]31C (stereo partly specified)	-20%	0%[56.1 µM]	-15%	-11%	-9%	?
Cc1ccc(NC(=O)CCSc2nc(-c3ccc4c(c3)OCO4)cc(C(F)(F)F)n2)cc1	.	5%	.	-10%	-4%	.
C=CCn1c(=O)c2c(nc(Br)n2Cc2ccccc2Cl)n(C)c1=O	?	2%	30µM*	-4%	-30%	18µM*
COc1ccc(C(=O)Nc2ccc3nc(SCC(=O)N(C)c4ccccc4)sc3c2)cc1	16µM*	5%	.	-3%	3%	?
CCOC(=O)c1sc2nc(N3CCOCC3)c3c(c2c1N)CCCC3	-19%	4%	-2%	-8%	-3%	?
CCc1nc2c(OCc3ccc(C(=O)OC)cc3)cccn2c1N(C)C(=O)c1ccc(OC)cc1	?	.	-12%	.	.	?
COc1ccc(C(=O)Nc2ccccc2)cc1S(=O)(=O)Nc1ccc(Br)cc1	-12%	2%[12.3 µM]	.	3%	2%	-9%
O=c1c2cc(NC(=S)NC3CCN(Cc4ccccc4)CC3)ccc2nc2n1CCCCC2	15µM*	-3%	-6%	-5%	1%	?
O=C(O)c1ccc(Sc2nnc(-c3cccc(Br)c3)o2)c([N+](=O)[O-])c1	2%	2%	-21%	-7%	0%	4%
Cc1ccc(NC(=O)CCC(=O)c2cccs2)c(O)c1	-28%	.	-6%	13%	6%	-17%
COc1cc(CN(C(=O)COc2ccc(C)cc2)c2ccccn2)cc(OC)c1OC	9.2µM*	-1%	.	13%	-10%	8.2µM*
CCCCNC(=O)c1onc(CSc2ccc(Cl)cc2)c1C(=O)NCCCC	?	.	-24%	-10%	.	?
CCOC(=O)C1=CCN(S(=O)(=O)c2ccc(F)cc2)C1c1ccc(F)cc1 (stereo unspecified)	15µM*	.	5%	.	.	?
O=C(NNC(=O)c1ccccc1OCc1ccccc1Cl)c1csc(N2CCOCC2)n1	?	6%	-12%	-4%	-7%	?
